From the supplement of paper PMC11732987, “Enantioselective OTUD7B fragment discovery through chemoproteomics screening and high-throughput optimisation” (Communications Chemistry, 2025)

Assays:
Assay in all cases: log2 ratio of Biotin-Ahx-Ub-VS probe labelling (fragment/DMSO); higher = less target engagement (more negative = stronger competition), active = hit call of the paper (q ≤ 0.05, log2 ratio ≤ -1)
Conditions in all cases: compound concentration: 200 uM; treatment time: 3 h
USP19 = target: T1, USP19 (UniProt O94966)
T1 sequence (whole entry): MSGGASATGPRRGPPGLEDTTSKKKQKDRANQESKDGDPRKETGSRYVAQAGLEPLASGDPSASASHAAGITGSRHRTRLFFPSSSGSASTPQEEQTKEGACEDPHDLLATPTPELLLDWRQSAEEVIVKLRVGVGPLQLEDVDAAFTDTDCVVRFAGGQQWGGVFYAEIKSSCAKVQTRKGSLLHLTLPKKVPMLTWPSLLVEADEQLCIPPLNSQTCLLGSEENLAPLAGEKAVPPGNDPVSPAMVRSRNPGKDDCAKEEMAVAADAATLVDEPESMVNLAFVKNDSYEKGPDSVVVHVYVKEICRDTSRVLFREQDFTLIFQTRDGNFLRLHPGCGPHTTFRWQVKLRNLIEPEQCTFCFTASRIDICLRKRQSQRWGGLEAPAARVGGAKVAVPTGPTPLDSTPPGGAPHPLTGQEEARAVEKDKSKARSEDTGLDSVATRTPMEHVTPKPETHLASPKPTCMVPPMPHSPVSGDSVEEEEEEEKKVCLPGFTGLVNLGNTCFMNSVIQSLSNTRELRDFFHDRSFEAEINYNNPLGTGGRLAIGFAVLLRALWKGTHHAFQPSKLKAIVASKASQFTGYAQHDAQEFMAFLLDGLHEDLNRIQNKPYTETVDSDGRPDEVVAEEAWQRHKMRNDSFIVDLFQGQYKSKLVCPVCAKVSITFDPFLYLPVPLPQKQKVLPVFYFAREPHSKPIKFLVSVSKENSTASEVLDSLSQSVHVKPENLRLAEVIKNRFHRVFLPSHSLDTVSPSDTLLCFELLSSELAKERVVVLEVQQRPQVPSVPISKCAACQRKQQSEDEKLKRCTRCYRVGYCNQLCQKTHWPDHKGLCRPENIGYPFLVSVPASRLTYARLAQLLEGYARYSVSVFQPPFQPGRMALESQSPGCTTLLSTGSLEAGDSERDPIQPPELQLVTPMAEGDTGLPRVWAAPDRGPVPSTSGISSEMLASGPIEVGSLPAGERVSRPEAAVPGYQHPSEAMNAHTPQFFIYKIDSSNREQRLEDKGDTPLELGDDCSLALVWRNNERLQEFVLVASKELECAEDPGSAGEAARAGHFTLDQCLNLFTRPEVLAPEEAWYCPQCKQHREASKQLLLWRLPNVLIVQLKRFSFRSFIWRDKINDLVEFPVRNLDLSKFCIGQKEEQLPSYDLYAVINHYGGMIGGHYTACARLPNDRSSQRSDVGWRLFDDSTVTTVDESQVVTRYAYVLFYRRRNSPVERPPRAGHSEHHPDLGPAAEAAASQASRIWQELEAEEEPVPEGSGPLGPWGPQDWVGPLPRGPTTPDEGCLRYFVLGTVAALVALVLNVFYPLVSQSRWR
How it was run: (§1)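 The table lists average log2 ratios of fragment over vehicle, from an unpaired t-test on global-median-normalised Spectronaut label-free quantities. Proteins with ≥2 unique peptides were used. Samples were HEK293T lysate (495 µg) treated in triplicate with fragment at 200 µM or vehicle for 3 h, then with Biotin-Ahx-Ub-VS (0.5 µM final) for 1 h, with labelled DUBs NeutrAvidin-enriched and run by diaPASEF LC-MS/MS.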

USP22 = target: T2, USP22 (UniProt Q9UPT9)
T2 sequence (whole entry): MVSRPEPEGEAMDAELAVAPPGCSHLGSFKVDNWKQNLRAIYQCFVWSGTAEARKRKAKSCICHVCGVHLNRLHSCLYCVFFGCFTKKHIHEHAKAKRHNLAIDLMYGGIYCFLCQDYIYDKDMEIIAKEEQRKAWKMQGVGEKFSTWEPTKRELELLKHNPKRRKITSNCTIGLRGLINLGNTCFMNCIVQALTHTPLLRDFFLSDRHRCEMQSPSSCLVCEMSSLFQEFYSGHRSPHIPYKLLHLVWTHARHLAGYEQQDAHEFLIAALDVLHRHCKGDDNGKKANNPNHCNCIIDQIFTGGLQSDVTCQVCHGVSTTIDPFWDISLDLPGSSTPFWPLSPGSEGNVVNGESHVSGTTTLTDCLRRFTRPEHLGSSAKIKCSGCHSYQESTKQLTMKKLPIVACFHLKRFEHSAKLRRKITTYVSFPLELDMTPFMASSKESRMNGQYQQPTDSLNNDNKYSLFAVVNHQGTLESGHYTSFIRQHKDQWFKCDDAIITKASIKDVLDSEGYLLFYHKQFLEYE
How it was run: as §1

USP24 = USP24 (UniProt Q9UPU5)
USP24, sequence (Q9UPU5 whole entry): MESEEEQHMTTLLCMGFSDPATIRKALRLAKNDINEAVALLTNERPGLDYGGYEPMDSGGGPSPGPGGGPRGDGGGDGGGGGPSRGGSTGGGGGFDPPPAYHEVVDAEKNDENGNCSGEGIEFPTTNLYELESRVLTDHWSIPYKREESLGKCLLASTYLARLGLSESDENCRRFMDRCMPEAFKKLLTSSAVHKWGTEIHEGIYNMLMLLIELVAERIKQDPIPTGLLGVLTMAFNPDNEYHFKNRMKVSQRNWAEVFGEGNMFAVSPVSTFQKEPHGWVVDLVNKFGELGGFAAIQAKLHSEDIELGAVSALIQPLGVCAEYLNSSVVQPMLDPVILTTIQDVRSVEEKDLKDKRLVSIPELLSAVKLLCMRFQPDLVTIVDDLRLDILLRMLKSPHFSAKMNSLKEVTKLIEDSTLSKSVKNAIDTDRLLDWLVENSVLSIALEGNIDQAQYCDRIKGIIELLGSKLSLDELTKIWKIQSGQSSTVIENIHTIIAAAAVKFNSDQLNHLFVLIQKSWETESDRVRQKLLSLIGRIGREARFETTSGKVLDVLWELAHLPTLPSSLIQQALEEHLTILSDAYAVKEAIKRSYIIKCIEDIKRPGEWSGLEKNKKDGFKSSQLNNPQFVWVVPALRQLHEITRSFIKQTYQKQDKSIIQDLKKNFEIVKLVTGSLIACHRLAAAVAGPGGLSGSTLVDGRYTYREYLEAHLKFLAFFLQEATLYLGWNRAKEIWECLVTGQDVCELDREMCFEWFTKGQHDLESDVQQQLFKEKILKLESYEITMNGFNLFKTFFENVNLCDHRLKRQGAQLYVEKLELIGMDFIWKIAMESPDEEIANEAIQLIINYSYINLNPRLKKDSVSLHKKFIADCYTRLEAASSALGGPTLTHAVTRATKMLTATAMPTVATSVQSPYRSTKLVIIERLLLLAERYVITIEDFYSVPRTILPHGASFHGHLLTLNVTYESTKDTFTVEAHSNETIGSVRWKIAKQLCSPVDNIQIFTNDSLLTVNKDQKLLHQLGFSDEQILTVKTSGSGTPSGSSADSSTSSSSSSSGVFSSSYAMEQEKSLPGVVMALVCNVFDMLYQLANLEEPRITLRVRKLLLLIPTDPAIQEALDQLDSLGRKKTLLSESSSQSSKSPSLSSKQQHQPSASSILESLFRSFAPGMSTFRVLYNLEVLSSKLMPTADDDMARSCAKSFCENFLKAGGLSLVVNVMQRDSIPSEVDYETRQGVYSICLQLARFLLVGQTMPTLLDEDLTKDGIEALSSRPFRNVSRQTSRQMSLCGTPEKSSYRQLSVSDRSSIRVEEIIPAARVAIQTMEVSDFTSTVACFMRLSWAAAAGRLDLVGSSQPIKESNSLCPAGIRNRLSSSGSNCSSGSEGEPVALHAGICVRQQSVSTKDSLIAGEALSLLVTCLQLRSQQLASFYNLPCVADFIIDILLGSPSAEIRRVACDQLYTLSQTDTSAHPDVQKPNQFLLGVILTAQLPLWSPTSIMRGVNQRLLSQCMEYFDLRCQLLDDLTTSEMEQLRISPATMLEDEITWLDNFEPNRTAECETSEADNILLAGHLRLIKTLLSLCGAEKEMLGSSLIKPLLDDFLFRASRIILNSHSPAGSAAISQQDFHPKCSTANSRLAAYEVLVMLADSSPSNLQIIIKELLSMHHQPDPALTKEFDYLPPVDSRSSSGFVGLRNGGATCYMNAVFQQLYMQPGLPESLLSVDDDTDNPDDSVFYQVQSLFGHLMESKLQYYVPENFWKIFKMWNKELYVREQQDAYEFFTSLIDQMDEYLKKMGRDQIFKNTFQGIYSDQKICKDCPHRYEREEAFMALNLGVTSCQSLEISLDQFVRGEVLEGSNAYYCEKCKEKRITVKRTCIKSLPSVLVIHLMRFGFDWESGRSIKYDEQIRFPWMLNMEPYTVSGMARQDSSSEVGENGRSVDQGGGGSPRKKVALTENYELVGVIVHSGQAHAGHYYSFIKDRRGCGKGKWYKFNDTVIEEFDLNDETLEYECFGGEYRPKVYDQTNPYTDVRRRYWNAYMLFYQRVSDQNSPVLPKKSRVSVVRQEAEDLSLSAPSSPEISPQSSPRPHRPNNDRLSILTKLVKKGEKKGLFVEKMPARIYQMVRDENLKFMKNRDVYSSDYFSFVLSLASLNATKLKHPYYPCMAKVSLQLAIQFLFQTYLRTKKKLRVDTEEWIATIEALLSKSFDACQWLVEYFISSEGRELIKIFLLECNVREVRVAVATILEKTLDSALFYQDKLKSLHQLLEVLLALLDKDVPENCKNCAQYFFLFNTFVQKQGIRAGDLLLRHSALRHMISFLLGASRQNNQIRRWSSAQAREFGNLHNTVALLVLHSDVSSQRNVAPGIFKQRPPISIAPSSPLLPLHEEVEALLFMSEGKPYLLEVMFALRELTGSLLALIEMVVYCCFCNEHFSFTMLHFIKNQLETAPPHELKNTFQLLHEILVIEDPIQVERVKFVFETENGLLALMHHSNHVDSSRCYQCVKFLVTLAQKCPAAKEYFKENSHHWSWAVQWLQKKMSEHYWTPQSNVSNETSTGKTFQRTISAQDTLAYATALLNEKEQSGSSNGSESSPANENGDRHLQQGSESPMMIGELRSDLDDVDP
How it was run: as §1

USP25 = target: T3, USP25 (UniProt Q9UHP3)
T3 sequence (whole entry): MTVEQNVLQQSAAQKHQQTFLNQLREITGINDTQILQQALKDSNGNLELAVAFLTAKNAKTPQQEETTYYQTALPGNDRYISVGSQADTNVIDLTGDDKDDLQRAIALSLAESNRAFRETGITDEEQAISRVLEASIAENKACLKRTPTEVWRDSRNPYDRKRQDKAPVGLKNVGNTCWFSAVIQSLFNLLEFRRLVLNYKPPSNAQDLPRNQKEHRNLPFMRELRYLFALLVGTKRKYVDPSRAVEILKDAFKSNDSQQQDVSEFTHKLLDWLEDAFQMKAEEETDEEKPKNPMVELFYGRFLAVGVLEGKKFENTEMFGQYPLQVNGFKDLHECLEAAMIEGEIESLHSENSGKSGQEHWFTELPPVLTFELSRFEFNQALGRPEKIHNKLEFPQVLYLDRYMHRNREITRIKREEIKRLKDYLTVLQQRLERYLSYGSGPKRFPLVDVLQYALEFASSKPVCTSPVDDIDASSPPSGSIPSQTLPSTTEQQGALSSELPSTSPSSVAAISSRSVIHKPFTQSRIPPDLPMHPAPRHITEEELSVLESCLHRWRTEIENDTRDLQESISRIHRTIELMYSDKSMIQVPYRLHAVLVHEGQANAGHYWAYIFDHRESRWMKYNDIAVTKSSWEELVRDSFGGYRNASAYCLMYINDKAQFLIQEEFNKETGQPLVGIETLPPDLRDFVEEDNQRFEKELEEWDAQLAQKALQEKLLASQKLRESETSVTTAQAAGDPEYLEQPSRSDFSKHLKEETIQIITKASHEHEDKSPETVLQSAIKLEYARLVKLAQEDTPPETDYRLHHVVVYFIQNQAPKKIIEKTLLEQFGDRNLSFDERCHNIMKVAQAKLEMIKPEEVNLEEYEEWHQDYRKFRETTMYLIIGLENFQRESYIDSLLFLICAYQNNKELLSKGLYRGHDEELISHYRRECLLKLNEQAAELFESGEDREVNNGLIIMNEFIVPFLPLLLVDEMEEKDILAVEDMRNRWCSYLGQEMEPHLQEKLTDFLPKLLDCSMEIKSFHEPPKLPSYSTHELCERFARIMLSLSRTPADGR
How it was run: as §1

USP28 = target: T4, USP28 (UniProt Q96RU2)
T4 sequence (whole entry): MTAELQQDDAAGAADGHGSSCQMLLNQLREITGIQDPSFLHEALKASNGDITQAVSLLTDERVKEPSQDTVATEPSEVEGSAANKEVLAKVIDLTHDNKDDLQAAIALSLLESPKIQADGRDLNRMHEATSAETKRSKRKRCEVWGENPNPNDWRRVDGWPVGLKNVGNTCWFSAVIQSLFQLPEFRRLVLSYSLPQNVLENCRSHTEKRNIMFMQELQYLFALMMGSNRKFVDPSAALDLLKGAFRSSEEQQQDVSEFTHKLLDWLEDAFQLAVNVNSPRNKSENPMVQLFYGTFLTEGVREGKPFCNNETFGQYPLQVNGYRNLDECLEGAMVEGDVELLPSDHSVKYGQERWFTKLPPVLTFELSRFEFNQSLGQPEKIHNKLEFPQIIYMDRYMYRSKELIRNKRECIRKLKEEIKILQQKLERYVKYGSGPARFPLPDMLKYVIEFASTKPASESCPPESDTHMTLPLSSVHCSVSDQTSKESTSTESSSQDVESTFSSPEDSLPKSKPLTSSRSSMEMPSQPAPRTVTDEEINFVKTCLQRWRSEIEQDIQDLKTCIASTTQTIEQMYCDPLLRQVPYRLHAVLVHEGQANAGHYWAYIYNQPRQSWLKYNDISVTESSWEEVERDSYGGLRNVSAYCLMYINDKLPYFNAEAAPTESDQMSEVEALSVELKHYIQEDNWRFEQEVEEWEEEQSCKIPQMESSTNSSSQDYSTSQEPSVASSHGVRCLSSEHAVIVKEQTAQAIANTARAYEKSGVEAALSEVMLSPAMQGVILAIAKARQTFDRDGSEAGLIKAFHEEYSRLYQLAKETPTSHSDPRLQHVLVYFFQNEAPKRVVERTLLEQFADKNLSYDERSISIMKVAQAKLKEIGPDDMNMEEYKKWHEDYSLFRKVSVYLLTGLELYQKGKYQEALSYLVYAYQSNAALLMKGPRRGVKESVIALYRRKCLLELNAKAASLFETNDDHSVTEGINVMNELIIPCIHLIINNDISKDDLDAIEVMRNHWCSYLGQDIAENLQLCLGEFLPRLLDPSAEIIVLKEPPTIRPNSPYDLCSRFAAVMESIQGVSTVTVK
How it was run: as §1

Measured: log2 ratio of Biotin-Ahx-Ub-VS probe labelling

O=C(CCl)N(Cc1ccsc1)C1CC1
inactive: USP19 -0.0676 | USP22 0.255 | USP24 -0.704 | USP25 -0.45 | USP28 -0.283
